The values that follow come from PubChem BioAssay (EPA / NIEHS).

SMILES strings stand for the structures. Where “and” joins values, the source holds several entries; their conditions need not be identical. Identical values can stand only once. Some structures have more than one record in an assay (separate samples or runs), and their calls can disagree. Calls of active or inactive are those of the source. Rule for the calls: active = hit-call score of the fitted dose curve at least 0.9, where 1 is the maximum; inactive = score below 0.9.

A word on the AC50: it is the midpoint of the concentration-response curve, whichever way the signal moves.

Sequence of Cellular tumor antigen p53 (Homo sapiens) (P04637 whole entry, looked up): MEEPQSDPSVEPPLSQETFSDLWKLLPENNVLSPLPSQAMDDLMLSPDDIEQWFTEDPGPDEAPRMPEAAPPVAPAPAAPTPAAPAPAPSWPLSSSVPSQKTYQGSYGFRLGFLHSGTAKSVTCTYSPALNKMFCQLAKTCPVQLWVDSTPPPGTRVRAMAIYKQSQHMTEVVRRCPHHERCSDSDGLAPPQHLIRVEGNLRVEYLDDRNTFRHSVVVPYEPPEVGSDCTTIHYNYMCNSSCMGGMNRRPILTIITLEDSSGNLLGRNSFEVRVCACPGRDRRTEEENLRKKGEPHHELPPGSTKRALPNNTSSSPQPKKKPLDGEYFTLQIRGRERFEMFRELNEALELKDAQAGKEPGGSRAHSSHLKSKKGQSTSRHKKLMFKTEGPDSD

In this experiment the target is Cellular tumor antigen p53 (Homo sapiens) (UniProt P04637). Description: ATG_p53_CIS: Attagene CIS-FACTORIAL HepG2 Assay for human p53 Transcription Factor (AID 2282994). The conditions noted are these: HepG2 p53 cis-element reporter, Attagene mRNA; actives raise or lower the signal. The procedure:
ATG_CIS is a cell-based, multiplexed-readout assay that uses HepG2, a human liver cell line, with measurements taken at 24 hours after chemical dosing in a 24-well plate.ATG_p53_CIS is one of 52 assay component(s) measured or calculated from the ATG_CIS assay. It is designed to make measurements of mRNA induction, a form of inducible reporter, as detected with fluorescence intensity signals by Reverse transcription polymerase chain reaction (RT-PCR) and Capillary electrophoresis technology.Data from the assay component ATG_p53_CIS was analyzed into 1 assay endpoint. This assay endpoint, ATG_p53_CIS, was analyzed with bidirectional fitting relative to DMSO as the negative control and baseline of activity. Using a type of inducible reporter, measures of mRNA for gain or loss-of-signal activity can be used to understand the reporter gene at the transcription factor-level as they relate to the gene TP53. Furthermore, this assay endpoint can be referred to as a primary readout, because this assay has produced multiple assay endpoints where this one serves a reporter gene function. To generalize the intended target to other relatable targets, this assay endpoint is annotated to the dna binding intended target family, where the subfamily is tumor suppressor.
Human liver HepG2 cells are transiently transfected with multiple reporter transcription units (MRTUs) in 6-well plates using FuGene 6 reagent (Roche; 3 ml FuGene/1 mg DNA). The MRTU constructs are regulated by a cis-regulating element (promoter). […] A major difference between the CIS and TRANS system is that in CIS activities of endogenous TFs are measured, whereas the TRANS assay evaluates changes in activities of exogenous, chimeric NR-Gal4 proteins. […] At the end of 24 hour incubation, total RNA was isolated using TriZol reagent (Invitrogen). The isolated RNA is then reverse-transcribed using oligo(dT) primer and Mo-MLV reverse transcriptase (Invitrogen) with DNAse I (Ambion) treatment for 30 min. The one-tenth of the produced cDNA was amplified by PCR using Taq DNA polymerase (Invitrogen) and two reporter sequence-specific primers. The PCR products were fluorescently labeled by primer extension with 6-arboxyfluorescein (6-FAM) 5'-labeled reporter sequence-specific primer (2 min at 95 C, 20 s at 68 C and 10 min at 72 C) and these products were digested with 5U of HpaI (New England Biolabs) for 2h at 37 C. The fragments were purified using Qiaquick PCR columns (Qiagen), analyzed on an ABI 3130xL genetic analyzer (Applied Biosystems) with peak positions identified by using a set of X-rhodamine (ROX)-labeled MapMarker1000 molecular weight standards (BioVentures). The raw capillary electrophoresis data was processed using Attagraph software (Attagene).
Take `O=C(O)CN(CCCN(CC(=O)O)CC(=O)O)CC(=O)O`: the molecule was classed as inactive.
Turning to `OCCN1CN(CCO)CN(CCO)C1`, the molecule was called inactive.
In the case of `c1ccc2c(c1)CCC2`, the result was inactive.
The same measure, in the same setting: the result for `FC(F)(F)C(F)(F)C(F)(F)Br` reads “inactive”; that for `COc1cc(OC)nc(NC(=O)NS(=O)(=O)Nc2ccccc2C(=O)N(C)C)n1`, “inactive”.
Still for that read-out and setting: to `CCO[Si](C)(C)OCC` belongs “inactive”.
`CC(C)(C)c1ccc(CCC=O)cc1`: the AC50 was 182 µM (active).
`FC(F)(F)C1(F)C(F)(F)C(F)(F)C(F)(F)C1(F)F`: the outcome was inactive.
As to `C[N+](C)(CCCNS(=O)(=O)CCC(F)(F)C(F)(F)C(F)(F)C(F)(F)C(F)(F)C(F)(F)F)CC(=O)[O-]`, the call was inactive.
The same measure, in the same setting: to `C=CC(F)(F)C(F)(F)C(F)(F)C(F)(F)F` belongs “inactive”; to `OCC1CCC(CO)CC1` (stereo not given), “inactive”.
On to `O=C(CCCN1CCC(O)(c2ccc(Cl)cc2)CC1)c1ccc(F)cc1`, for which the AC50 is 46.2 µM (active).
For the molecule `COC(=O)CC(C(C)=O)C(=O)OC` (stereo not given), the result was inactive.
The same measure, in the same setting: the result for `CCCCCCCCC(C)=O` reads “inactive”.
As to `O=C(c1ccccc1)c1ccccc1`, the AC50 was 168 µM (active) and the outcome was inactive.
In the case of `NC(=NCCCCCCN=C(N)/N=C(\N)Nc1ccc(Cl)cc1)/N=C(\N)Nc1ccc(Cl)cc1`, the molecule was called inactive; the AC50 was 8.29 µM (active) and 8.25 µM (active).
As to `FC(F)(F)C1(F)C(F)(F)C(F)(F)C(F)(F)C(F)(C(F)(F)F)C1(F)F` (stereo not given), the molecule was classed as inactive.
Still for that read-out and setting: the result for `CCCCCCCCCC=CCC1CC(=O)OC1=O` (stereo not given) reads “inactive”.
As to `O=S(=O)(c1ccc(OCc2ccccc2)cc1)c1ccccc1O`, the AC50 was 33.4 µM (active).
On to `O=C(O)C(=O)O`, for which the result was inactive.
Same read-out and setting: the result for `O=C(C=C(O)C(F)(F)F)C(F)(F)F` reads “inactive”.
Still for that read-out and setting: the result for `FC(F)(F)C(F)(F)C(F)(F)C(F)(F)I` reads “inactive”.
Same read-out and setting: to `c1cc[nH]c1` belongs “inactive”; to `Oc1cccc2c(O)cccc12`, “inactive”.
With `Oc1c(Cl)ccc(Cl)c1Cl`, the result was inactive.
Still for that read-out and setting: the result for `NC(C(F)(F)F)C(F)(F)F` reads “inactive”.
Still for that read-out and setting: to `CN(CCO)S(=O)(=O)C(F)(F)C(F)(F)C(F)(F)C(F)(F)C(F)(F)C(F)(F)C(F)(F)C(F)(F)F` belongs “inactive”; to `O=C1C=CC(=O)N1c1cccc(N2C(=O)C=CC2=O)c1`, “inactive”; to `FC(F)(F)N1C(F)(F)C(F)(F)OC(F)(F)C1(F)F`, “inactive”.
`CC(=O)CC(C)C`: the molecule was called inactive.
Still for that read-out and setting: to `Cc1ccc(N=Nc2c(O)ccc3ccccc23)c(C)c1` belongs “inactive”; to `O=P(O)(O)CCC(F)(F)C(F)(F)C(F)(F)C(F)(F)C(F)(F)C(F)(F)F`, “inactive”; to `FC(OC(F)(F)C(F)(F)C(F)(F)F)C(F)(F)F` (stereo not given), “inactive”.
On the same count and under the same terms, the result for `CC1COCc2cc3c(cc21)C(C)(C)C(C)C3(C)C` (stereo not given) reads “inactive”; that for `C=CC(=O)OCCC(F)(F)C(F)(F)C(F)(F)C(F)(F)C(F)(F)C(F)(F)F`, “inactive”; that for `c1cc2cccc3c4cccc5cccc(c(c1)c23)c54`, “inactive”.
On the same count and under the same terms, to `c1ccc(CNc2ncnc3c2ncn3C2CCCCO2)cc1` (stereo not given) belongs “inactive”; to `CC1=NN(c2ccccc2)C(=O)C1`, “inactive”.
